This is a sample that favours compounds with a hit; in the whole collection about 0.77% have one here.
Mtb hypoxia rep: Mtb hypoxia fluorescent reporter inhibition; actives 0.1% (n = 300,000); fluorescence inhibition, % (no concentration beside the values); M. tuberculosis hypoxia-regulated fluorescent reporter, fluorescence; in the data active means fluorescence inhibition mostly above about 23%, no sharp cut-off; inactive means mostly below about 17%
Mtb betalactam: beta-lactam sensitization of Mtb H37Rv | M. tuberculosis H37Rv growth with meropenem, percent inhibition | inhibition, % at 25 µM | actives 0.27% (n = 330,000) | AID 434955;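 further: growth measured after seven days incubation then overnight dye step; 0% = bacteria only wells and 100% = bacteria with antibiotic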
RecA intein inh: inhibitors of M. tuberculosis RecA intein splicing | P9WHJ3 | cell-free RecA intein splicing, fluorescence | inhibition, % (no concentration beside the values) | actives 0.75% (n = 290,000) | AID 2221; in the data active means inhibition above about 30%; inconclusive means no clear call, values can overlap the other calls;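 further: 0% = vehicle wells and 100% = reference inhibitor control wells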
Target sequence (P9WHJ3 whole entry, looked up): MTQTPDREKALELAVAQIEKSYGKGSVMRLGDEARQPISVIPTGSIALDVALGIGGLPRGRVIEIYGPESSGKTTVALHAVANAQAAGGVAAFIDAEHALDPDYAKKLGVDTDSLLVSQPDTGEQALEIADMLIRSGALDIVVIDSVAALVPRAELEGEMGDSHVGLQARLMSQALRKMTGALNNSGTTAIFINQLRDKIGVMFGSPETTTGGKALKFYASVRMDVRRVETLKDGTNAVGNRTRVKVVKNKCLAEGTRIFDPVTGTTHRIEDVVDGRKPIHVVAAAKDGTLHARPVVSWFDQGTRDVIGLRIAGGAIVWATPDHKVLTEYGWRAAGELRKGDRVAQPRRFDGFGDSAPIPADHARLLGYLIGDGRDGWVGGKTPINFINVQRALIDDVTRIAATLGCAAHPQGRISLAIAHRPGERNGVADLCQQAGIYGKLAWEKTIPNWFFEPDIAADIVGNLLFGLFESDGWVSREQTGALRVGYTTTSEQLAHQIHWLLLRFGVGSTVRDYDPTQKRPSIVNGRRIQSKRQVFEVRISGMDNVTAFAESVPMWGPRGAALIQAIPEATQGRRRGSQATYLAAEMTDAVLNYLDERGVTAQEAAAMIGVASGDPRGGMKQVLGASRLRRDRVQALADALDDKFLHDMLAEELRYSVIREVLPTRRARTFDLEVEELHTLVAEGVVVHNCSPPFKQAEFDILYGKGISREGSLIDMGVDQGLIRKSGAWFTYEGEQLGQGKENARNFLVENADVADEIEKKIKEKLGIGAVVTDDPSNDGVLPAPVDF
Rv3671c inh: inhibits the M. tuberculosis serine protease Rv3671c; P9WHR9; inhibition, % at 5.96 µM; actives 0.048% (n = 320,000); in the data active means inhibition above about 38%;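 further: extracellular domain of Rv3671c used as enzyme; 0% = enzyme with DMSO and 100% = no enzyme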
Mtb UGM inh: blocks M. tuberculosis UGM enzyme; P9WIQ1; purified UGM, fluorescence polarization probe displacement; inhibition, % at 10 µM; actives 0.06% (n = 320,000); AID 504406; in the data active means inhibition above about 10%, passing the limit was not always enough; inconclusive means no clear call, values can overlap the other calls
GFP chromo cs: counter-screen GFP chromophore formation inhibition; shares compounds with RecA intein inh; cell-free GFP chromophore formation, fluorescence; EC50, µM; actives 83% (n = 2,100); AID 434968
The depositor's hits bear a star; ? = inconclusive; / = not tested or not shown. Unless noted, how the calls were made is not given here.

SMILES	Mtb hypoxia rep	Mtb betalactam	RecA intein inh	Rv3671c inh	Mtb UGM inh	GFP chromo cs
COc1ccc(S(=O)(=O)Nc2cc(SCC(=O)O)c(O)c3ccccc23)cc1	15.0	8.2	96.4*	-143.2	-1.3	0.651*
CCOc1cc(/C=C(\C#N)C(=O)Nc2cccc(C(=O)O)c2)cc(Br)c1OC(=O)c1ccc(OC)cc1	2.2	12.1	37.6*	-82.8	-0.2	20.8*
COc1cccc(/C=C(/C#N)c2ccc(F)cc2)c1OCc1cccc(C(=O)O)c1	9.8	5.1	0.1	-10.0	0.6	/
Cc1[nH]nc2c1C(c1cccc(OC(=O)N3CCOCC3)c1)C(C#N)=C(N)O2 (configuration not stated)	/	-2.3	59.4*	-4.3	1.4	35.4*
COc1ccc(CNc2ccc3cn[nH]c3c2)c(OC)c1OC	7.5	15.2	45.6*	-17.5	-0.1	1.22*
O=C(NC1(O)C(=O)c2ccccc2C1=O)c1ccccc1	/	1.3	50.1*	-116.1	1.7	15.5*
COC(=O)C1=C(c2ccc(F)cc2OCc2ccccc2)CC2CCC1N2C(=O)NCc1ccccc1C(F)(F)F (configuration not stated)	15.0	/	/	/	/	/
O=[N+]([O-])c1ccc(Nc2ccccc2)c2nonc12	/	89.4	8.8	-1.5	-2.7	/
O=C(c1c[nH]c(C(=O)C(Cl)(Cl)Cl)c1)c1ccccc1Br	0.1	4.5	51.3*	-3.2	2.9	26.1*
CCOC(=O)C1C2COc3ccc(C)cc3C2N2C(=O)c3cc(OC)c(OC)cc3NC(=O)[C@@]12C (some centres not stated)	5.7	/	/	/	/	/
CN(CC(=O)Nc1ccc(C#N)cc1)CC(=O)Nc1ccc(N2CCOCC2)cc1	12.1	6.7	-1.9	3.0	0.7	/
Cc1ccc(SCC(=O)OCC(=O)N(CCC#N)c2ccccc2)cc1C	-2.3	1.5	6.2	13.3	2.7	/
COc1ccc(S(=O)(=O)Nc2c(O)ccc3ccccc23)cc1OC	5.8	-5.6	95.6*	-13.5	0.5	4.62*
O=C(NCc1ccccc1)C1=CC(C2CCCCC2)CC(OCCCCO)O1 (configuration not stated)	13.7	/	/	/	/	/
CCOc1ccc(-c2[nH]nc3c2C(c2ccc(O)cc2)C(C#N)=C(N)O3)cc1 (configuration not stated)	2.0	-1.9	62.5*	-10.2	1.1	14.7*
COc1ccc(NC(=O)c2nc[nH]c2C(=O)NC(C)c2ccccc2)cc1 (configuration not stated)	13.0	/	/	/	/	/
CCC(C)C1C(C#N)=C(N)Oc2n[nH]c(C)c21 (configuration not stated)	6.2	-5.7	0.7	2.5	-0.7	/
CCc1ccc(S(=O)(=O)/N=C2\C=C(Nc3cccc(C(=O)O)c3)C(=O)c3ccccc32)cc1	/	4.8	94.9*	-183.2	1.7	0.419*
Cc1ccc(C2C(C#N)=C(N)Oc3n[nH]c(-c4cccnc4)c32)o1 (configuration not stated)	-1.4	-6.2	53.0*	7.7	1.9	37.9*
NC(=O)CC1NC(=O)CNC(=O)c2cc([N+](=O)[O-])cc(I)c2NCCC(C(N)=O)NC1=O (configuration not stated)	13.1	/	/	/	/	/
C[C@@]12C(=O)N(Cc3ccc(Cl)cc3)CC(=O)N1C1c3ccccc3OCC1C2c1ccccc1 (some centres not stated)	-5.1	/	/	/	/	/
COc1ccc2c(c1)C(=O)N(c1ccccc1OC)C(=O)C2	4.4	14.4	-0.4	-9.6	-1.9	/
CCCCCN1N=C(C)CC1=O	3.4	11.8	78.7*	-61.2	-2.0	13.1*
CCOC(=O)CNC(=O)CSc1nnc(C)c(=O)[nH]1	-2.6	2.6	4.2	-2.1	-3.3	/
O=c1c(OC2OC(CO)C(O)C(O)C2O)c(-c2ccc(O)cc2)oc2cc(O)cc(O)c12 (configuration not stated)	-1.2	/	/	/	/	/
SMILES	Mtb hypoxia rep	Mtb betalactam	RecA intein inh	Rv3671c inh	Mtb UGM inh	GFP chromo cs
CNC(=O)c1cc(C(=O)c2ccccc2Br)c[nH]1	4.1	4.8	1.0	2.5	2.0	/
Cc1[nH][nH]c(=O)c1C(c1ccc(Br)cc1)c1c(C)[nH][nH]c1=O	2.3	0.5	97.5*	-5.6	2.4	0.807*
COC(=O)CSc1nc2sc3c(c2c(=O)n1C1CCCCC1)CCN(C)C3	/	31.5	39.1*	-11.1	-1.7	>38
CCN(CC)c1ccccc1	2.3	6.7	/	-14.0	-0.3	/
Cc1nn(-c2ccccc2)c2c1C(c1ccc([N+](=O)[O-])cc1)C(C#N)=C(N)O2 (configuration not stated)	5.9	-0.9	-2.4	0.3	0.3	/
CC(=O)N1N=C(c2ccco2)CC1c1cccs1 (configuration not stated)	11.1	-0.1	1.0	-2.6	-0.7	/
CC1CN(C(C)CO)C(=O)c2cccc(NC(=O)Nc3ccc(C(F)(F)F)cc3)c2OC1CN(C)S(=O)(=O)c1ccc(Cl)cc1 (configuration not stated)	4.1	/	/	/	/	/
CC(C)c1[nH]nc2c1C(c1ccc(OC(=O)c3ccco3)cc1)C(C#N)=C(N)O2 (configuration not stated)	2.4	99.0	46.2*	-5.5	-3.0	20.1*
O=C(NC1CCCC1)C(c1ccc(F)cc1)N(Cc1ccccc1Cl)C(=O)CCl (configuration not stated)	-2.9	-0.1	49.6*	7.0	-1.4	>38
O=C(NNC(=O)c1ccc2ccccc2c1O)c1ccccc1Cl	/	-6.2	34.6*	-4.2	2.7	>38
Cc1[nH]nc2c1C(c1ccc(OC(=O)c3ccco3)cc1)C(C#N)=C(N)O2 (configuration not stated)	25.6	99.9	73.5*	-1.2	2.1	32.7*
Cc1cccc(CSc2nc3c(c(-c4cccs4)c2C#N)CN(C)CC3)c1	9.4	99.8	61.2*	7.4	2.4	25.4*
C=C1CCN(C(C(=O)OCc2ccc(C)cc2)C(C)C)S(=O)(=O)c2ccccc21 (configuration not stated)	11.9	/	/	/	/	/
CCc1ccc(NC(=O)c2nc(S(=O)(=O)Cc3ccccc3)ncc2Cl)cc1	/	-5.2	38.6*	-17.2	-2.5	2.16*
CCOC(=O)C1C2COc3ccc(Br)cc3C2N2C(=O)N(c3cccc(Cl)c3)C(=O)[C@@]12C (some centres not stated)	2.4	/	/	/	/	/
CCN1CC2C3C(=O)N(Cc4ccccc4)C(=O)C3[C@](C)(C1=O)N2C(=O)c1ccc(Br)cc1 (some centres not stated)	4.8	/	/	/	/	/
CCN(C(=O)c1ccc2c(Cl)c3c(nc2c1)CCC3)c1ccc(C)c(C)c1	6.2	5.9	30.1*	-15.9	-2.7	9.08*
Cc1noc(C)c1NC(=O)N(C)CC1Oc2ccc(NS(=O)(=O)c3cn(C)cn3)cc2C(=O)N(C(C)CO)CC1C (configuration not stated)	12.5	/	/	/	/	/
Cc1[nH]nc2c1C(c1cn[nH]c1-c1ccc(F)cc1)C(C#N)=C(N)O2 (configuration not stated)	/	3.6	65.1*	5.7	0.5	17.5*

Screens deposited in PubChem by several laboratories.
